According to the supplement of paper PMC10338343:
± gives the standard deviation.

test system: EfPiwi piRISC loaded with piRNA #1 (26 nt); assay: pre-steady-state target cleavage rate (min^-1); auxiliary factor: 500 nM Ephydatia muelleri Gtsf1; guide: piRNA #1 5'p-UGAGGUAGUAGGUUGUAUAGUAUCCA; MIWI and MILI are mouse PIWI proteins and EfPiwi is from a freshwater sponge; tags in brackets are library labels; higher = faster piRNA-guided slicing of the target
Procedure, shortened: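 Using HEPES–potassium acetate buffer at 33 °C, 1 nM active affinity-purified piRISC with a single synthetic guide was mixed with 0.1 nM transcribed, DNA-blocked target RNA library for 0–8 or 0–960 min, with or without 500 nM GTSF1 partner protein. Uncleaved targets were sequenced and normalised to depth and to weakly complementary targets, and three trials were pooled with k3 capped at 0.0001 min^-1. A burst-and-steady-state fit gave the pre-steady-state cleavage rate.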

| Sequence | pre-steady-state target cleavage rate |
| --- | --- |
| GGAGACCUAUGAUAUGUACCCACUACCUCA | < 0.0001 |
| GGAGUGGAUACUAUACAACGAUCUACCUCA | 0.00198 ± 0.0014 |
| GGAGAGGAUACUAUACAACCUAGUACCACA | 0.00381 ± 0.0016 |
| GGAGACGAUACUAUACUAGCUACUACCUCA | 0.00469 ± 0.0025 |
| GGAGACCAAACUAUACAACCUUCUACCUCA | 0.00406 ± 0.0026 |
| GGAGACCUAUGAUAUGUUGGUACUACCUCU [g2:g10:cont:t1U] | < 0.0001 |
| GGAGACGAUACUAUACAACCUAGUACCUGA | 0.00389 ± 0.001 |
| GGAGAGGAUACUAUACAACCUACAACGUCA | 0.00371 ± 0.0017 |
| GGAGACGAAACUAUACAACCAACUACCUCA | 0.0068 ± 0.0036 |
| GGAGACCAUACUAUACAACCUACUUGGUCA | 0.00392 ± 0.0029 |
| GGAGUGGAUACUCAUACAACCUACUACCUCA | 0.0153 ± 0.0069 |
| GGAGAGGUUACUAUACAACCUAGUACCUCA | 0.00366 ± 0.0015 |
| GGAGAGGAUACUAUACAACCAACAACCUCA | 0.00224 ± 0.0022 |
| GGAGACGAUAGUAUACAACCUACUACGUCA | 0.0019 ± 0.0015 |
| GGAGAGCAUUCUAUACAACCUACUACCUCA | 0.0192 ± 0.01 |
| GGAGAGGAUACUAUACAACCUAACUACCUCA | 0.00656 ± 0.0027 |
| GGAGAGGAUACUUUACAACCUACUACCUGA | 0.00329 ± 0.0017 |
| GGAGACCAUACUGUACAACCUACUACCUCA | 0.0144 ± 0.0056 |
| GGAGACCAUACUAUAUAACCUACUACCUCA | 0.00757 ± 0.0042 |
| GGAGACCUUACUAUACAACCUAGUUCCUCA | 0.00334 ± 0.0033 |

| Sequence | pre-steady-state target cleavage rate |
| --- | --- |
| GGAGACGAUACUAUUCAACCUAGUACCUCA | 0.0035 ± 0.0018 |
| GGAGUGCAUACUAUACAAGCUACUACCUCA | 0.00482 ± 0.002 |
| GGAGACCUAUGAUAUGUACCUACUACGCUCA | < 0.0001 |
| GGAGACCUAUGAAUAGAACCUACUAGCUCA | < 0.0001 |
| GGAGACCUAUGAAUACAACCUACAUGCUCA | < 0.0001 |
| GGAGAGGAUACUAUACAACCUAGAUCCUCA | 0.00241 ± 0.0021 |
| GGAGAGGAUUCUAUACAACGUACUACCUCA | 0.00249 ± 0.0021 |
| GGAGACCUUACUAUACAAGCUACUACCUGA | 0.00346 ± 0.003 |
| GGAGAGGAUACUAUACAACCUACUUGCUCA | 0.00478 ± 0.0023 |
| GGAGACCAUACUAUUACAACCUACUACCUCA | 0.0115 ± 0.0046 |
| GGAGAGGAAUGUAUACAACCUACUACCUCA | 0.0061 ± 0.0042 |
| GGAGACCAUACUAUACAACCAACUAGCUCA | 0.0061 ± 0.0043 |
| GGAGACCAUACUAUACAACGCUACUACCUCA | 0.0082 ± 0.0044 |
| GGAGACCUUACUAUACAACCCUACUACCUCA | 0.00411 ± 0.0037 |
| GGAGACCAUACUAUACAACCUACUACCUCC [g2:g23:cont:t1C] | 0.0109 ± 0.0042 |
| GGAGACCUUACUAUACAACCUACUACACUCA | 0.0028 ± 0.0026 |
| GGAGAGGAAUACUAUACAACCUACUACCUCA | 0.0974 ± 0.034 |
| GGAGACGAUACUAUACAGACCUACUACCUCA | 0.0101 ± 0.0034 |
| GGAGUGGAUACUAUACAUACCUACUACCUCA | 0.0107 ± 0.0063 |
| GGAGACGAUACUAUACUACCUACUACCUGA | 0.00446 ± 0.0021 |
